# In PubChem BioAssay (EPA / NIEHS):
# Several values for one entry are separate records, joined by “and”; a condition that tells them apart may be missing. Equal values may be shown once. Results filed as inconclusive are left out. Activity calls are given as the source filed them. How the source made its calls, unless noted: active means hit-call score of the fitted dose curve at least 0.9, where 1 is the maximum; inconclusive means response in the unintended direction; inactive means score below 0.9.
# Experiments:
# [1] = read-out: Intercellular Adhesion Molecule 1 (ICAM1), ICAM1 (gene 3383); assay: BSK_3C_ICAM1: BioMAP Diversity Plus: 3C Assay for Intercellular Adhesion Molecule 1 (ICAM1) Biomarker Activity (AID 2283003; active means hit-call score of the fitted dose curve at least 0.9, where 1 is the maximum; inactive means score below 0.9); conditions: primary human endothelial cells (HUVEC); actives raise or lower the signal
# In short: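 Chemicals are dosed onto primary human umbilical vein endothelium (3C system). After 24 h, ICAM-1 is measured by ELISA, and responses are fitted bidirectionally relative to DMSO.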
# [2] = BSK_3C_Proliferation: Cell Proliferation Assessment in the BioMAP Diversity Plus: 3C Assay (AID 2283006; active means hit-call score of the fitted dose curve at least 0.9, where 1 is the maximum; inactive means score below 0.9;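 on AC50: potency may reflect either rise or fall in cell number versus DMSO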); conditions: primary human endothelial cells (HUVEC)
# In short: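 Cells (human umbilical vein endothelial, sub-confluent) receive test chemical; after 48 h they are fixed in 10% trichloroacetic acid, stained with 0.1% SRB and read at 560 nm. Activity is referenced to DMSO, fitting increases and decreases.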
# [3] = biological target: Nuclear receptor subfamily 1 group I member 2 (Homo sapiens) (UniProt O75469); assay: ATG_PXR_TRANS: Attagene TRANS-FACTORIAL HepG2 Assay for human Pregnane X Receptor (PXR) (AID 2283008)
# Sequence of Nuclear receptor subfamily 1 group I member 2 (Homo sapiens) (O75469 whole entry, looked up, the tested form may be a part): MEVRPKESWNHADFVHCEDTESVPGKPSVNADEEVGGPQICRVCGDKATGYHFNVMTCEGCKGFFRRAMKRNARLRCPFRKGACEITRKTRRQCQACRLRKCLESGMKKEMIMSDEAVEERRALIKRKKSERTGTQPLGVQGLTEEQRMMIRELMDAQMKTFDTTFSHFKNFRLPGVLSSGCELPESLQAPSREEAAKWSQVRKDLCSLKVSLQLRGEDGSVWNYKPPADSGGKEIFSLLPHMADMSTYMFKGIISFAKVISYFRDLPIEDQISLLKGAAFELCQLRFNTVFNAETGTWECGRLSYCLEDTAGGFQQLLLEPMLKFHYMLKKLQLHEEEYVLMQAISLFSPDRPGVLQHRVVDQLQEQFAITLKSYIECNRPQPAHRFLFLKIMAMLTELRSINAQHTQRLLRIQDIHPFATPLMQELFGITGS
# In short: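 Trans-factorial format: exogenous NR-Gal4 fusion activity, not endogenous factor, in transfected human HepG2 liver cells. After 24 h dosing, RNA isolated, reverse-transcribed, amplified and resolved by capillary electrophoresis; induction scored versus DMSO.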
# [4] = biological target: human RAR-related Orphan Receptor beta (RORb), RORB (gene 6096) (UniProt Q92753); assay: ATG_RORb_TRANS: Attagene TRANS-FACTORIAL HepG2 Assay for human RAR-related Orphan Receptor beta (RORb) (AID 2283010)
# Sequence of human RAR-related Orphan Receptor beta (RORb), RORB (gene 6096) (Q92753 whole entry, looked up, the tested form may be a part): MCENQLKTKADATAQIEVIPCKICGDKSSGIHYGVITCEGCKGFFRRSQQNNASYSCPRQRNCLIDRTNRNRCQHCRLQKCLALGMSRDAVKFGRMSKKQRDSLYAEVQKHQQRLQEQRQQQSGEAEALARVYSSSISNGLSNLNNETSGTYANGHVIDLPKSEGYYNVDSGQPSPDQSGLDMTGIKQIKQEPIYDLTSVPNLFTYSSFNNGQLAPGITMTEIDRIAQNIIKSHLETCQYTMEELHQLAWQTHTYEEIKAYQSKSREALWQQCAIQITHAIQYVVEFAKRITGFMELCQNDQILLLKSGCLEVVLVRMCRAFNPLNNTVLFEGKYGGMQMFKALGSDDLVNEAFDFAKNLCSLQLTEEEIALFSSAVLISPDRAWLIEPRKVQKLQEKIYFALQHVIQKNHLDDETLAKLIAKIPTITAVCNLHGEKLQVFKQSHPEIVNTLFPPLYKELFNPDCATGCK
# In short: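 Transfect HepG2 with multiple GAL4-UAS reporter transcription units; dose chemicals for 24 h; isolate RNA, reverse-transcribe and PCR-amplify reporter sequences; label, digest and resolve fragments by capillary electrophoresis; fit increases relative to DMSO.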
# [5] = biological target: human Retinoic Acid Receptor beta (RARb), RARB (gene 5915) (UniProt P10826); assay: ATG_RARb_TRANS: Attagene TRANS-FACTORIAL HepG2 Assay for human Retinoic Acid Receptor beta (AID 2283004)
# Sequence of human Retinoic Acid Receptor beta (RARb), RARB (gene 5915) (P10826 whole entry, looked up, the tested form may be a part): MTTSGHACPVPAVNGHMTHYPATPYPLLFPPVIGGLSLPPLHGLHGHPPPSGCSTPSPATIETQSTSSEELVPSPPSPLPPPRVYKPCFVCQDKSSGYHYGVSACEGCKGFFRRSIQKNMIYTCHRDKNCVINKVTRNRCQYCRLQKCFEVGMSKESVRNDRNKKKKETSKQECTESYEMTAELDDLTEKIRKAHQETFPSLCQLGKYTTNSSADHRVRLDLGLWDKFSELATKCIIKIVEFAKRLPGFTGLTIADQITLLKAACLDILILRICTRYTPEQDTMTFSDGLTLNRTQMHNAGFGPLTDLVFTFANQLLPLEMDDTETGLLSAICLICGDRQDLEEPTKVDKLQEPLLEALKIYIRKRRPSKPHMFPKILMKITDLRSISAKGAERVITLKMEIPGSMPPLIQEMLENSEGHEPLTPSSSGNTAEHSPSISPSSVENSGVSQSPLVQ
# In short: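 HepG2, transient MRTU transfection, NR–Gal4 chimera, 24 h treatment; RT-PCR plus CE fluorescence detection of reporter mRNA; gain of signal vs DMSO.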
# [6] = biological target: human Retinoic Acid Receptor gamma (RARg), RARG (gene 5916) (UniProt P13631); assay: ATG_RARg_TRANS: Attagene TRANS-FACTORIAL HepG2 Assay for human Retinoic Acid Receptor gamma (RARg) (AID 2283009)
# Sequence of human Retinoic Acid Receptor gamma (RARg), RARG (gene 5916) (P13631 whole entry, looked up, the tested form may be a part): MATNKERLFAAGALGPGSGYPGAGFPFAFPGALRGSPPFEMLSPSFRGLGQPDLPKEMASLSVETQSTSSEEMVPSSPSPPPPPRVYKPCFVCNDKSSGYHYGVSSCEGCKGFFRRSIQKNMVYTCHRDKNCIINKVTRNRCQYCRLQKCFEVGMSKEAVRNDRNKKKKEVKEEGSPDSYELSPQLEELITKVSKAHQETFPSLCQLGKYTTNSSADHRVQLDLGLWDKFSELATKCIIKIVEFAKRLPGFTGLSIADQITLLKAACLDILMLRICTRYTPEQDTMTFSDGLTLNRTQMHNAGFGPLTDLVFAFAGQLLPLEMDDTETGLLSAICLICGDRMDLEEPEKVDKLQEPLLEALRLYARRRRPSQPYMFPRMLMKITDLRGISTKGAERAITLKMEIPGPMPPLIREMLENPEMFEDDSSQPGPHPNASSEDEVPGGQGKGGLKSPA
# In short: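 TRANS format measured activity of exogenous NR-GAL4 fusion (RARg) in transfected HepG2 liver cells after 24 h dosing. Induced reporter RNA was detected by RT-PCR/capillary electrophoresis fluorescence, analysed in the positive direction against DMSO.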
# [7] = biological target: Retinoic acid receptor alpha (Homo sapiens) (UniProt P10276); assay: ATG_RARa_TRANS: Attagene TRANS-FACTORIAL HepG2 Assay for human Retinoic Acid Receptor alpha (RARa) (AID 2283005)
# Sequence of Retinoic acid receptor alpha (Homo sapiens) (P10276 whole entry, looked up, the tested form may be a part): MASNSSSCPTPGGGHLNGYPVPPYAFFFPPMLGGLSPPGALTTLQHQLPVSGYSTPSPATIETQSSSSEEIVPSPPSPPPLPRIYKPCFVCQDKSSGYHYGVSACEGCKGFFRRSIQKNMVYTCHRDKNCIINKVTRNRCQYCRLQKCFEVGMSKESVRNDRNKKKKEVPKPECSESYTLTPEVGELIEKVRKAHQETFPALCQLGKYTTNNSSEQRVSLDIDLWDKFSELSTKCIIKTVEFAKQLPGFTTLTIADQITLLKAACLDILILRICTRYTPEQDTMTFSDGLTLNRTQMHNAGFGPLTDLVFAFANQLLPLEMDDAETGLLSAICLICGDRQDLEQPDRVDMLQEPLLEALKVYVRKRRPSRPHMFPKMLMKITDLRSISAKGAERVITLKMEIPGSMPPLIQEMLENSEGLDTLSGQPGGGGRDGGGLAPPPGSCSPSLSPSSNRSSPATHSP
# In short: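 HepG2 cells transiently transfected with multiple reporter units expressing chimeric RARα-GAL4 fusion, with GAL4-UAS-driven reporters. After 24 h compound exposure, reporter mRNA induction quantified by RT-PCR and capillary electrophoresis with fluorescent labeling; gain-of-signal fitted relative to DMSO control.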
# [8] = biological target: Peroxisome proliferator-activated receptor gamma (Homo sapiens) (UniProt P37231); assay: ATG_PPARg_TRANS: Attagene TRANS-FACTORIAL HepG2 Assay for human Peroxisome Proliferator-activated Receptor-gamma (PPARg) (AID 2283007)
# Sequence of Peroxisome proliferator-activated receptor gamma (Homo sapiens) (P37231 whole entry, looked up, the tested form may be a part): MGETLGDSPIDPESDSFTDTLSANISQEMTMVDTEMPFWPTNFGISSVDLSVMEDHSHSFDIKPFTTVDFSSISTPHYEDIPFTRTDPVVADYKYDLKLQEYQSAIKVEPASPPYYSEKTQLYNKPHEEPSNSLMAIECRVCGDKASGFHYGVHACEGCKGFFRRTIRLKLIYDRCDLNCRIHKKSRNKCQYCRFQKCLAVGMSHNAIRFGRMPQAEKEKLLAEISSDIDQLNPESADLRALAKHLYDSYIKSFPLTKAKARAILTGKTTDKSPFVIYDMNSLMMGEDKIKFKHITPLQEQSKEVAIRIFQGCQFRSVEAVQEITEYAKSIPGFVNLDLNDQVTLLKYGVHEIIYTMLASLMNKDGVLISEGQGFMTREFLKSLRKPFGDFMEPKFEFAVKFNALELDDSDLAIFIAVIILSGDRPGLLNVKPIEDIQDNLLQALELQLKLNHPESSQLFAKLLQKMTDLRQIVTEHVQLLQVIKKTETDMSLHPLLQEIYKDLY
# In short: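 HepG2 cells transiently transfected with multiplexed GAL4-UAS reporter units and exogenous chimeric NR-Gal4 proteins; reporter mRNA quantified after 24 h compound exposure by RT-PCR, fluorescent labelling, HpaI digestion and capillary electrophoresis; gain-of-signal fitted versus DMSO baseline.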
# [9] = biological target: human Peroxisome Proliferator-activated Receptor delta (PPARd), PPARD (gene 5467) (UniProt Q03181); assay: ATG_PPARd_TRANS: Attagene TRANS-FACTORIAL HepG2 Assay for human Peroxisome Proliferator-activated Receptor delta (PPARd) (AID 2283002)
# Sequence of human Peroxisome Proliferator-activated Receptor delta (PPARd), PPARD (gene 5467) (Q03181 whole entry, looked up, the tested form may be a part): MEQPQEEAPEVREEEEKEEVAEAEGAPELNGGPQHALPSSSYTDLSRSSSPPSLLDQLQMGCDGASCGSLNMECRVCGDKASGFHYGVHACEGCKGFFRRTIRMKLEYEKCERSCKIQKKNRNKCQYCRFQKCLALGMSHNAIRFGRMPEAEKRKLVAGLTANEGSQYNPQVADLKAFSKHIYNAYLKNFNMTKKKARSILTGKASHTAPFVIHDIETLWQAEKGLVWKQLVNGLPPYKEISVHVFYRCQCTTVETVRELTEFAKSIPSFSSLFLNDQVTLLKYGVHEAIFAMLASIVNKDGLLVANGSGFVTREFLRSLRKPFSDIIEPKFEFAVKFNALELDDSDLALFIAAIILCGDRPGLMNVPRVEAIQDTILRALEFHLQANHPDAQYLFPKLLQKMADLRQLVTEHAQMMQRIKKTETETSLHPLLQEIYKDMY
# In short: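 HepG2 cells transiently transfected with multiplexed GAL4-UAS reporter units and exogenous chimeric NR-Gal4 proteins; 24 h compound exposure. Reporter mRNA measured by RT-PCR, 6-FAM labelling, HpaI digestion and capillary electrophoresis; gain of signal versus DMSO.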
smiles,measurement,setting,value
O=C1CCCN1CCO,outcome,[1],inactive
same,outcome,[2],inactive
same,outcome,[3],inactive
same,outcome,[4],inactive
C[Si](C)O[Si](C)(C)O[Si](C)(C)O[Si](C)C,outcome,[5],inactive
same,outcome,[3],inactive
same,outcome,[6],inactive
c1c[nH]cn1,outcome,[5],inactive
same,outcome,[7],inactive
same,outcome,[8],inactive
same,outcome,[3],inactive
same,outcome,[6],inactive
O=c1n(CCO)c(=O)n(CCO)c(=O)n1CCO,outcome,[5],inactive
same,outcome,[7],inactive
same,outcome,[6],inactive
same,outcome,[4],inactive
CCCCNc1ccc(NCCCC)c2c1C(=O)c1ccccc1C2=O,outcome,[1],inactive
same,outcome,[2],inactive
same,outcome,[8],inactive
same,outcome,[3],inactive
CC1(C)S[C@@H]2[C@H](NC(=O)COc3ccccc3)C(=O)N2[C@H]1C(=O)O,outcome,[9],inactive
same,outcome,[4],inactive
CC[C@H]1OC(=O)[C@H](C)[C@@H](O[C@H]2C[C@@](C)(OC)[C@@H](O)[C@H](C)O2)[C@H](C)[C@@H](O[C@@H]2O[C@H](C)C[C@H](N(C)C)[C@H]2O)[C@](C)(O)C[C@@H](C)C(=NOCOCCOC)[C@H](C)[C@@H](O)[C@]1(C)O,outcome,[5],inactive
same,outcome,[7],inactive
same,outcome,[3],inactive
CCO[Si](C)(OCC)OCC,outcome,[1],inactive
same,outcome,[2],inactive
same,outcome,[3],inactive
same,outcome,[4],inactive
O=C1CCCC1,outcome,[5],inactive
same,outcome,[7],inactive
same,outcome,[6],inactive
same,outcome,[4],inactive
Cc1c(C)c([N+](=O)[O-])c(C(C)(C)C)c([N+](=O)[O-])c1C,outcome,[5],inactive
same,outcome,[7],inactive
same,outcome,[8],inactive
same,AC50,[3],2 µM (active)
same,outcome,[6],inactive
same,outcome,[4],inactive
CC(=O)OCC(C)OC(C)=O (stereo not drawn),outcome,[5],inactive
same,outcome,[3],inactive
C=C(C)c1cccc(C(C)(C)N=C=O)c1,outcome,[5],inactive
same,AC50,[8],5.62 µM (active)
same,AC50,[3],0.0915 µM (active)
same,outcome,[6],inactive
CCCCCCOC(=O)C(C)CC (stereo not drawn),outcome,[9],inactive
same,outcome,[3],inactive
C#CC1(O)CC[C@H]2[C@@H]3CCC4=CCCC[C@@H]4[C@H]3CC[C@@]21C (stereo partly drawn),AC50,[1],10.7 µM (active)
same,outcome,[5],inactive
same,outcome,[7],inactive
same,AC50,[2],11 µM (active)
same,AC50,[3],2.14 µM (active)
same,outcome,[6],inactive
CCCNC(=O)NS(=O)(=O)c1ccc(Cl)cc1,outcome,[5],inactive
same,outcome,[7],inactive
same,outcome,[8],inactive
same,outcome,[3],inactive
same,outcome,[6],inactive
same,outcome,[4],inactive
O=Cc1ccc(CO)o1,outcome,[7],inactive
CC1(C)[C@H]2CC[C@]1(C)C(=O)C2,outcome,[5],inactive
same,outcome,[3],inactive
same,outcome,[6],inactive
CC(C)(C)c1n[nH]c(=O)n(N)c1=O,outcome,[5],inactive
same,outcome,[3],inactive
same,outcome,[6],inactive
CC1OC1C1CCC2(C)OC2C1 (stereo not drawn),outcome,[1],inactive
same,outcome,[7],inactive
same,outcome,[2],inactive
same,AC50,[3],23.4 µM (active)
same,outcome,[4],inactive
CC(C)=CCC/C(C)=C\C#N,outcome,[5],inactive
same,AC50,[3],29.3 µM (active)
same,outcome,[4],inactive
CCCCCCC(O)CO (stereo not drawn),outcome,[9],inactive
same,outcome,[6],inactive
C=CC=CC=CCCCCC,outcome,[1],inactive
same,outcome,[2],inactive
same,AC50,[8],6.66 µM (active)
same,AC50,[3],6.77 µM (active)
CO[Si](OC)(OC)c1ccccc1,outcome,[1],inactive
same,outcome,[2],inactive
same,outcome,[3],inactive
C=CCOc1c(Br)cc(Br)cc1Br,AC50,[1],28.7 µM (active)
same,outcome,[5],inactive
same,outcome,[7],inactive
same,AC50,[2],25.8 µM (active)
same,outcome,[8],inactive
same,AC50,[3],27.4 µM (active)
same,outcome,[6],inactive
CCOC(=O)c1ccccc1C(=C1C=C(Br)C(=O)C(Br)=C1)c1cc(Br)c(O)c(Br)c1,AC50,[1],21.1 µM (active) and 21.2 µM (active)
same,AC50,[2],20.1 µM (active) and 19.1 µM (active)
same,outcome,[3],inactive
C=C(C)CCO,outcome,[5],inactive
same,outcome,[7],inactive
same,outcome,[3],inactive
same,outcome,[6],inactive
same,outcome,[4],inactive
CCCCCCCC(C)=O,outcome,[3],inactive
same,outcome,[6],inactive
Cc1cc(=O)n(-c2ccccc2)n1C,outcome,[3],inactive
same,outcome,[6],inactive
same,outcome,[4],inactive
CC1=CC[C@H](C(C)C)C=C1,AC50,[8],27.9 µM (active)
same,AC50,[3],0.822 µM (active)
COC(=O)c1cc(Cl)ccc1[N+](=O)[O-],AC50,[8],19.7 µM (active)
same,outcome,[3],inactive
COC(=O)C1=C(C)NC(C)=C(C(=O)OCC(C)C)C1c1ccccc1[N+](=O)[O-] (stereo not drawn),AC50,[8],6.19 µM (active)
